# Experimental data as given in the supplement of paper PMC3484114.
# ± gives the standard deviation.
# System: OVCAR-3-derived ovarian cancer stem-like cells (spheroids)
# Assay: cell growth relative to untreated control; higher = more growth (less inhibition)
# Conditions: 2.29 µM; 96 h
# Outline: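 OVCAR-3 spheroid-derived stem-like cells were trypsin-dissociated, seeded at 50,000 cells/mL in stem cell medium in ultra-low attachment 96-well plates and preincubated 24 h. Compounds were then added at 2.29 uM for 96 h at 37°C, 5% CO2, in 4 replicate wells. Viability was read as TOX8 resazurin fluorescence (ex 560/em 590 nm) after 4 h. Percent growth was calculated relative to untreated wells after blank subtraction and Grubbs outlier removal.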
row,SMILES,cell growth
1,O=C(O)c1ccc(NC(c2ccccc2)c2ccc3cccnc3c2O)cc1 (centres undefined),89.7 ± 46%
2,C=CC(=O)N1C/C(=C\c2ccccc2)C(=O)/C(=C/c2ccccc2)C1,43.2 ± 6.1%
3,CSc1ccc(NC(=O)CCl)cc1,80.8 ± 14%
4,C=C(C)[C@@H]1CC[C@]2(C)CC[C@]3(C)[C@H](CC[C@@H]4[C@@]5(C)CC[C@H](O)C(C)(C)[C@@H]5CC[C@]43C)[C@@H]12,121 ± 19%
5,Cc1cc(C)c(NC(=O)/C=C/c2ccccc2)c(C)c1,89.7 ± 13%
6,CCCC(=O)[O-].[Na+],88.2 ± 19%
7,CCCCOc1ccc(NC(N)=Nc2ccc(Cl)cc2)cc1,124 ± 20%
8,Cn1cnc([N+](=O)[O-])c1Sc1nnnn1-c1ccccc1,92.6 ± 24%
9,O=C1C(=O)c2ccccc2C(O)=C1CC=C(Cl)Cl,92.3 ± 30%
10,O=C(O)CC(NC(=O)CP(=O)(O)O)C(=O)O (centres undefined),106 ± 16%
11,CCCCCC(CN1CCOCC1)C(=O)/C=C/c1ccccc1 (centres undefined),93 ± 29%
12,COc1cc2c(c(OC)c1OC)-c1ccc(OC)c(=O)cc1[C@@H](NC(=O)c1ccccc1)CC2,30.8 ± 5.6%
13,C=C1CC(Cn2cc(Br)c(=O)[nH]c2=O)(c2ccc(-c3ccccc3)cc2)OC1=O (centres undefined),57.1 ± 20%
14,O=C(CC1(O)C(=O)Nc2c(Cl)cc(Cl)cc21)c1ccc([N+](=O)[O-])cc1 (centres undefined),101 ± 29%
15,COc1ccc(C=CC(=O)Oc2cc(O)cc(O)c2)cc1,99.6 ± 16%
16,O=[N+]([O-])c1ccc2oc(=Nc3ccccc3)c(Nc3ccccc3)nc2c1,101 ± 11%
17,COc1ccc(OC)c2nc3c(C(=O)NCCN(C)C)cccc3nc12,119 ± 27%
18,O=C1Nc2c(Cl)cc(Cl)cc2C1=NN=Cc1ccco1,84.3 ± 20%
19,CO[C@H]1/C=C\C=C(/C)C(=O)NC2=CC(=O)C(N)=C(C[C@@H](C)C[C@H](OC)[C@H](O)[C@@H](C)/C=C(\C)[C@@H]1OC(N)=O)C2=O,29.6 ± 4.9%
20,N#CC1CC(c2ccccc2)Nc2cc(Cl)ccc2N1 (centres undefined),80.4 ± 20%

row,SMILES,cell growth
1,CC1=NN(C(=O)c2ccncc2)C(=O)C1N=Nc1ccc(F)cc1 (centres undefined),146 ± 33%
2,COC(=O)C1CCC(=O)N1C(c1ccc(OC)cc1)c1cc(OC)c(OC)c(OC)c1 (centres undefined),18.5 ± 9.1%
3,O=C(Nc1ccc(Sc2ccc(N=Nc3c(O)c(S(=O)(=O)O)cc4cc(S(=O)(=O)O)ccc34)cc2)cc1)c1ccc(N=Nc2c(O)ccc3c(S(=O)(=O)O)cc(S(=O)(=O)O)cc23)cc1,95.9 ± 9.6%
4,CC1=CC(=O)c2cccc(NC3=NCCO3)c21,92.8 ± 25%
5,Cc1ccccc1OCC(COC(=O)Nc1ccccc1)OC(=O)Nc1ccccc1 (centres undefined),111 ± 16%
6,COc1ccc(C2c3cc4c(c(OC)c3CC3OCC(=O)C32)OCO4)cc1OC (centres undefined),41.3 ± 11%
7,COc1cc2c3c(c1OC)-c1cc4c(cc1CC3(C#N)N(C(=O)c1ccccc1)CC2)OCO4 (centres undefined),93.1 ± 24%
8,O=C1NC(c2cccc3ccccc23)Nc2ccc(Cl)cc21 (centres undefined),99.5 ± 9.1%
9,C=C(Cl)C(Cl)(CBr)CCC(Br)C(C)(C)Cl (centres undefined),70.7 ± 16%
10,CN(C)c1ccc(/C=N/N=C2\C(=O)Nc3c(Cl)cc(Cl)cc32)cc1,106 ± 28%
11,COc1cc2cc(c1Cl)N(C)C(=O)C[C@H](OC(=O)[C@H](C)N(C)C(C)=O)[C@]1(C)O[C@H]1[C@H](C)[C@@H]1C[C@@](O)(NC(=O)O1)[C@H](OC)/C=C/C=C(\C)C2,22.5 ± 4.8%
12,Cc1ccc2[c](c1)[Sn]([c]1ccccc1)([c]1ccccc1)[c]1cc(C)ccc1N2C,87.8 ± 12%
13,O=C1C=CC(CC(=O)c2ccc3ccccc3c2)O1 (centres undefined),112 ± 18%
14,CCCCCCCCCCCCCCCCOCC(O)CO (centres undefined),126 ± 28%
15,[O-][S+]1c2ccccc2N=C(c2cccc3ccccc23)CC1c1cccc2ccccc12 (centres undefined),84.1 ± 16%
16,Nc1ccc2c(c1)S(=O)(=O)c1cc(N)ccc1-2,112 ± 21%
17,COc1cc2c(c(OC)c1OC)-c1c(cc3c(c1OC)OCO3)CC(C)C(C)(O)C2OC(=O)c1ccccc1 (centres undefined),130 ± 29%
18,COC(=O)NC1C(C)OC(OC2C/C=C(/C)C3C=CC4C(OC5CC(OC6CCC(OC7CC(O)C(OC8CCC(O)C(C)O8)C(C)O7)C(C)O6)C(OC(C)=O)C(C)O5)C(C)CC(C)C4C3(C)/C(O)=C3/C(=O)OC4(CC(C=O)=CC(O)C4/C=C\2C)C3=O)CC1(C)[N+](=O)[O-] (centres undefined),61.9 ± 10%
19,C=C1C(=O)O[C@@H]2/C=C(/C)C(=O)C[C@H]3OC(C)(C)O[C@]3(C)C[C@@H](OC(=O)/C(C)=C\C)[C@@H]12,90.5 ± 31%
